From article PMC4336329 (PLoS ONE, 2015)
About 2,200 (0.71%) of roughly 310,000 compounds showed an effect of 50% or more. Effects have a minus sign here. This is one part of a sample in which strong results are shown more often than they occur.

What follows are molecules tested against human ether-à-go-go-related gene (hERG) potassium channel (human, UniProt Q12809) (assay: primary screen, population patch clamp on CHO cells stably expressing hERG; higher = less effect of the substance).
Sequence of human ether-à-go-go-related gene (hERG) potassium channel (Q12809 whole entry, looked up): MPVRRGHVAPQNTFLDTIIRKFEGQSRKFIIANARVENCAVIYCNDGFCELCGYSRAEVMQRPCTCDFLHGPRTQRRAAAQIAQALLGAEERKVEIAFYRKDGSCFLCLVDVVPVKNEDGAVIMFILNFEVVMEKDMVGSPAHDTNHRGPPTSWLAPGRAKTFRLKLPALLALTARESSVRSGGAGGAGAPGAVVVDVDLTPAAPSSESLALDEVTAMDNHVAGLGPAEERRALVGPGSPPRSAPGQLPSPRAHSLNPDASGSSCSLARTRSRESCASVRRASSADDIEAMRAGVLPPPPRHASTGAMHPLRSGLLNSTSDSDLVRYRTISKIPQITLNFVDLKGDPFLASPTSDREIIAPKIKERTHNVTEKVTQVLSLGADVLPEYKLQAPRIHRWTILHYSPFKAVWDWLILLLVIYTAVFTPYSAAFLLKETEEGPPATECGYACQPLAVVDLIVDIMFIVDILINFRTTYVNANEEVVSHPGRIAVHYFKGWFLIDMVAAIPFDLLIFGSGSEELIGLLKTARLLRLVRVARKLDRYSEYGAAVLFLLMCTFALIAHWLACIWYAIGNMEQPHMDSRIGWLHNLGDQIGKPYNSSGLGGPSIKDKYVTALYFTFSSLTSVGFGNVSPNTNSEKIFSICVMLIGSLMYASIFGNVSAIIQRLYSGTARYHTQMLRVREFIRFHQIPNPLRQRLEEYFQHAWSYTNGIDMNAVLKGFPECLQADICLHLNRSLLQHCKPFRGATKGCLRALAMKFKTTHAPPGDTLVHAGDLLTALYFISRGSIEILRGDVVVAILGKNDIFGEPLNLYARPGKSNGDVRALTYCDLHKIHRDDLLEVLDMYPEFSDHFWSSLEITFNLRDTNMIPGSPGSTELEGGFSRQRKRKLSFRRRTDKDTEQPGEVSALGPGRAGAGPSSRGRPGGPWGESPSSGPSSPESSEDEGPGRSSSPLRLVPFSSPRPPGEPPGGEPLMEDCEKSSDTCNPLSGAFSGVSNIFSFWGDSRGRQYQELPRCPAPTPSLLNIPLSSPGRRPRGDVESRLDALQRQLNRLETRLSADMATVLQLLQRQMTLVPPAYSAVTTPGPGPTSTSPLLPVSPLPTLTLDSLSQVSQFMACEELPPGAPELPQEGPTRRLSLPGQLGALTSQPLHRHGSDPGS

Row | SMILES | hERG current change (%, negative = inhibition) at 1uM
1 | CCCOc1ccc(OCCN2CCCC(C)C2)cc1.O=C(O)C(=O)O (stereo not shown) | 0.638%
2 | OCC1(Cc2ccccc2)CCCN(Cc2cnn(-c3ccccc3)c2)C1 (stereo not shown) | -27.4%
3 | CCCCCCCOC(=O)c1nc(Cl)c(Cl)c(N)c1Cl | 0.504%
4 | Cl.Fc1ccc(CN2C3=NCCCN3c3ccccc32)cc1 | -32.8%
5 | COc1ccc(C2CC(=O)C(C=NCCO)=C(O)C2)cc1OC (stereo not shown) | 13.4%
6 | Cc1nc2ccc([N+](=O)[O-])cc2c(=O)n1Cc1ccc(Cl)cc1 | 10.5%
7 | COc1cccc(CN2CCCC(C(=O)Nc3ccc(-c4cscn4)cc3)C2)c1 (stereo not shown) | -10.8%
8 | CN(C)CCNc1nc2c(c(=O)[nH]c(=O)n2C)n1CC(O)COc1ccc(Cl)cc1 (stereo not shown) | 5.04%
9 | Cc1[nH]nc2ncc(C(=O)c3cc(Cl)cc(Cl)c3O)cc12 | 10.1%
10 | Nc1nc(CN2CCN(Cc3ccc4c(c3)OCO4)CC2)nc(Nc2ccccc2)n1 | -77.4%
11 | OCCOCCn1c(C2CCCN2c2nc(-c3ccc(F)cc3)cs2)nc2cc(C(F)(F)F)ccc21 (stereo not shown) | -73.2%
12 | O=C(Nc1ccc2c(c1)C(=O)OC2)c1ccc(Cl)cc1Cl | 3.09%
13 | CCN1/C(=C/c2ccc3ccccc3[n+]2CC)C=Cc2ccccc21.[Cl-] | -89.5%
14 | CNc1ncc(-c2nnnn2-c2ccccc2)c(-c2ccccc2)n1 | 8.07%
15 | CSc1ccc(CN2CCCC(CNC(=O)c3ccc(F)cc3)C2)cc1 (stereo not shown) | -59%
16 | Cc1sc2ncnc(N3CCOCC3)c2c1C | -5.93%
17 | C[C@H](NC(=O)c1nc[nH]c1C(=O)N[C@@H](Cc1ccccc1)C(=O)OCc1ccccc1)C(=O)OC(C)(C)C | 10.7%
18 | COc1cccc(NC(=S)N(CCCN2CCCC(C)C2)Cc2cccs2)c1 (stereo not shown) | -30.2%
19 | Cc1cc(NC(=O)Cn2nc([N+](=O)[O-])c(Br)c2C)no1 | 15.4%
20 | Cc1ccc(C)c(-n2c(C)nc3ccccc3c2=O)c1 | 13.2%
21 | COc1ccc(OC)c(CN2CCC(N3CCC(C(=O)NC4CC4)CC3)CC2)c1 | 4.7%
22 | Cc1nc(C)c(C(=O)NCc2ccccc2Cl)o1 | 10.8%

Row | SMILES | hERG current change (%, negative = inhibition) at 1uM
23 | CCOC(=O)Nc1ccc2c(c1)Nc1ccccc1S2 | 9.07%
24 | COc1ccc(N2CCN(C(=O)c3cccc(NC(=O)c4ccco4)c3)CC2)cc1 | -8.07%
25 | Cc1ccc(-n2ncc3c2CC(C)(C)CC3NC(=O)CCn2cncn2)cc1 (stereo not shown) | -78.5%
26 | CCc1ccc(CN(C)C(=O)C2CCC(=O)N(CC3CCCCC3)C2)cc1 (stereo not shown) | -12.3%
27 | CCOC(=O)C1CCCN(CC(=O)Nc2c(C(=O)OC)[nH]c3ccc(Br)cc23)C1 (stereo not shown) | -3.53%
28 | CCN1CCCC1CNC(=O)c1cc2cc(F)ccc2[nH]1 (stereo not shown) | -53.8%
29 | CCC1CCCCN1CC(=O)c1ccc(OC(F)F)cc1 (stereo not shown) | -80.2%
30 | COC(=O)c1sc(S(=O)(=O)NC(C)C(=O)O)c(C(=O)OC)c1C (stereo not shown) | -4.83%
31 | Cc1cccc[n+]1CCCCCCCCCC[n+]1ccccc1C.[Br-] | 20.8%
32 | O=C(NCc1n[nH]c(=S)n1-c1cccc(Cl)c1)c1cccs1 | 9.04%
33 | CCOC(=O)N1CCc2c(sc(NC(=O)CN3CCN(C)CC3)c2C(=O)Nc2ccccc2)C1 | -85.6%
34 | Cc1cc(C)nc(N2CCC(C(=O)NCc3ccccc3F)CC2)n1 | 1.75%
35 | CC(C)(C)C(=O)NC1CCN(S(=O)(=O)c2ccccc2F)CC1 | 7.45%
36 | CCOC(=O)c1cnc(N)nc1C(F)(F)F | -2.92%
37 | COc1ccccc1NC(=O)Nc1ccc(N2CCOCC2)cc1 | 10.4%
38 | O=C(O)C(=O)O.O=[N+]([O-])c1ccc(OCCN2CCCCCC2)cc1 | -74.5%
39 | Cc1cc(CN(C)C(=O)c2ccc(OC3CCN(CCc4ccccc4)CC3)cc2)on1 | -77.5%
40 | Cc1ccc(C(=O)N/C(=C/c2ccc(-c3cccc([N+](=O)[O-])c3)o2)C(=O)NC(C)C)cc1 | 10.1%
41 | CCCc1cc(=O)[nH]c(SCC(=O)NC)n1 | -0.511%
42 | Cc1cccc(Nc2nc(N)nc(CN3CCN(c4ccccc4)CC3)n2)c1 | -7.51%
43 | COc1cc(NC(=O)CSc2ncnc3scc(-c4ccccc4)c23)c(C(=O)O)cc1OC | 11.2%
44 | Cc1ccc(Cn2c(SC3CCOC3=O)nc3ccccc3c2=O)cc1 (stereo not shown) | -6.65%

Row | SMILES | hERG current change (%, negative = inhibition) at 1uM
45 | Cc1ccc(/C=C(\NC(=O)c2ccc(C)cc2)C(=O)NCCCn2ccnc2)cc1 | -87%
46 | CN(C)CCCN(C(=O)c1sc2ccccc2c1Cl)c1nc2c(F)cccc2s1.Cl | 8.6%
47 | CCc1ccc(Nc2ncc3c(n2)CC(c2ccco2)CC3=O)cc1 (stereo not shown) | 5.43%
48 | Cc1ccccc1NC(=S)N1CCCN(Cc2ccc(F)cc2)C1 | 8.61%
49 | COc1ccc(C(=O)NC2CCCCC2)cc1OC1CCN(C(C)C)CC1 | -30.9%
50 | Cc1cc(N(C)C)c(C#N)c(=O)[nH]1 | 12.4%
51 | Nc1c(Cl)cc(C(=O)c2c3ccc(C(F)(F)F)cc3[n+]([O-])n2CCC[NH3+])cc1Cl.[Cl-] | -37.3%
52 | O=C(CNC(=O)/C(=C\c1ccc(Br)cc1)NC(=O)c1ccccc1)OCc1ccccc1 | -48%
53 | COc1ccc(C2=Nn3c([n+](C)c4ccccc43)SC2)cc1.[Br-] | -13.2%
54 | Cc1nc(C(=O)Nc2cc(Cl)ccc2Cl)nn1-c1cc(OC(C)C)c(Cl)cc1Cl | -0.146%
55 | CCCCn1c(CCCNC(=O)CC)nc2ccccc21 | -3.85%
56 | COc1ccc(N=C2SCCCN2C)cc1.I | 15.8%
57 | Cc1cccc(CS(=O)(=O)Cc2ccc(C(=O)N3CCC4(CC3)OCCO4)o2)c1 | 10%
58 | Cc1ccc(C(=O)N/C(=C/c2ccco2)C(=O)N2CCOCC2)cc1 | 8.19%
59 | C1CNCCN1.COc1cc(C(O)CO)ccc1O (stereo not shown) | 10%
60 | COc1ccc(-c2cc(C3CCN(Cc4cccc(C(F)(F)F)c4)CC3)[nH]n2)cc1 | -13%
61 | c1ccc(CN2C3=NCCN3c3ccccc32)cc1 | 2.38%
62 | COc1ccc(C(=O)Nc2nc3ccccc3[nH]2)cc1 | 20.6%
63 | Cc1cc(C)cc(NC(=O)c2ccccc2NC(=O)CCC(=O)O)c1 | 7.41%
64 | c1ccc(-c2nc3nonc3c3nc4ccccc4n23)cc1 | -1.03%
65 | O=C1NC(Cc2ccccc2)C(=O)N1CC(=O)N1CCCc2ccccc21 (stereo not shown) | 5.14%
66 | O=C(C1CCCN(S(=O)(=O)c2ccccc2)C1)N1CCN(c2ccc(F)cc2)CC1 (stereo not shown) | -62.4%

Row | SMILES | hERG current change (%, negative = inhibition) at 1uM
67 | CSc1ccc(CN(C)CC(=O)Nc2c(F)cccc2F)cc1.O=C(O)C(=O)O | 7.89%
68 | Cc1ccc(C(=O)NC2CC3CCCC(C2)N3Cc2ccccc2)cc1 (stereo not shown) | -6.55%
69 | N#Cc1c(N)n(CCOC(=O)c2cccc([N+](=O)[O-])c2)c2nc3ccccc3nc12 | 13.1%
70 | OC(COc1ccc(F)cc1Cl)CN1CCC(Cc2ccccc2)CC1 (stereo not shown) | -81.4%
71 | O=C(O)CC(NC(=O)C12CC3CC(CC(C3)C1)C2)c1cc([N+](=O)[O-])ccc1Cl (stereo not shown) | 2.33%
72 | O=C(NCc1ccc(F)cc1)C(=O)NCC1OCCN1C(=O)c1cccs1 (stereo not shown) | 3.51%
73 | CC(C)OCCCn1c(=NC(=O)c2ccncc2)c(C#N)cc2c(=O)n3ccccc3nc21 | -63.4%
74 | CC(OC(=O)CCC(=O)c1ccccc1)C(=O)Nc1ccc(F)cc1 (stereo not shown) | -299%
75 | CCOC(=O)C1CCN(C(=O)C2CCN(C(=O)c3ccc([N+](=O)[O-])cc3)CC2)CC1 | -28.2%
76 | Cc1ccc(CNC(=O)CCS(=O)(=O)c2ccc3c(c2)CC(C)N3C(=O)C2CC2)cc1 (stereo not shown) | 0.306%
77 | Cc1cc(N2CCN(C)CC2)n2cc(-c3ccc(F)cc3)nc2n1 | -89.8%
78 | COc1ccccc1N1CCN(c2ccnc3cc(Cl)ccc23)CC1 | 7.78%
79 | COc1ccc(CCNC(=O)C2CCN(Cc3nc(-c4ccccc4C)oc3C)CC2)cc1OC | -59.9%
80 | CCCCn1c(=N)n(CC(O)c2ccccc2)c2ccccc21.Cl (stereo not shown) | -36.7%
81 | Cc1cccc(OCC(=O)Nc2ccncc2)c1 | 6.41%
82 | COc1ccc(C(=O)N2CCC(C(=O)Nc3ccc4c(c3)OCCO4)CC2)cc1 | -13.1%
83 | Cc1cccc(CSc2ccc3nnc(-c4cccs4)n3n2)c1 | 5.73%
84 | O=C(CSc1ccc2nnc(-c3ccccn3)n2n1)Nc1cccc(F)c1 | -7.83%
85 | COc1ccc(OC)c(C2CC(=O)NC(SC)=C2C#N)c1 (stereo not shown) | 7.92%
86 | COC(=O)C1=CN(Cc2ccccc2)C=C(C(=O)OC)C1c1ccc(O)c(OC)c1 | 17.4%
87 | CCC(C)[C@H](NC(=O)C1CC(=O)N(c2ccc3c(c2)OCO3)C1)C(=O)NC1CCCCC1 (stereo partly shown) | 29.5%
88 | COc1ccc2nc(C)cc(N3CCC(C(N)=O)CC3)c2c1 | -2.62%
